# Measurements from PubChem BioAssay (EPA / NIEHS).
# Where “and” joins values, the source holds several entries; their conditions need not be identical. Equal entries are not always repeated. Inconclusive results are not listed. The source holds several records for some structures; these can differ, active in one and inactive in another. Calls of active or inactive are those of the source. Rule for the calls: active = hit-call score of the fitted dose curve at least 0.9, where 1 is the maximum; inconclusive = response in the unintended direction; inactive = score below 0.9.
# Tests used:
# [1] = biological target: rat Neurokinin-3 Receptor (NK3), Tacr3 (gene 24808) (UniProt P16177); test: NVS_GPCR_rNK3: NovaScreen (NVS) G Protein-Coupled Receptor Assay for rat Neurokinin-3 Receptor (NK3) (AID 2283310)
# Outline: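 Filter-based radioligand displacement on rat cortex membrane preparations, read by scintillation 2 h post-dose. Chemicals first tested in duplicate at 25 uM; actives followed up in concentration series with a 50 uM maximum.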
# [2] = biological target: rat Opioid Receptor, Non-selective Sodium (Na+) Binding, Oprm1 (gene 25601) (UniProt P33535); test: NVS_GPCR_rOpiate_NonSelectiveNa: NovaScreen (NVS) G Protein-Coupled Receptor Assay for rat Opioid Receptor, Non-selective Sodium (Na+) Binding (AID 2283311)
# Outline: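 Filtration radioligand binding on rat forebrain membrane preparations, read 1.5 h after dosing. Single-concentration 25 µM primary screen in duplicate, followed by singleton concentration series to 50 µM max for actives; DMSO baseline.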
# [3] = biological target: rat Somatostatin Receptor (SST), Sstr1 (gene 25033) (UniProt P28646); test: NVS_GPCR_rSST: NovaScreen (NVS) G Protein-Coupled Receptor Assay for rat Somatostatin Receptor (SST) (AID 2283314)
# Outline: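 Single-concentration duplicate screen (25 uM), then concentration-response up to 50 uM for chemicals passing a threshold such as 30% inhibition. Membranes came from rat forebrain. Binding was measured 1 h post-dose by filter radiodetection and scintillation, relative to DMSO.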
# [4] = biological target: rat Vasopressin 1 Receptor (V1), Avpr1a (gene 25107) (UniProt P30560); test: NVS_GPCR_rV1: NovaScreen (NVS) G Protein-Coupled Receptor Assay for rat Vasopressin 1 Receptor (V1) (AID 2283316)
# Outline: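 Concentration-response up to 50 uM for chemicals passing a threshold such as 30% inhibition in an initial duplicate 25 uM screen. Displacement of radioligand from rat liver membranes measured after 1.5 h by filtration and scintillation.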
# [5] = biological target: rat Glutamate, AMPA Site (AMPA), Gria1 (gene 50592) (UniProt P19490); test: NVS_LGIC_rAMPA: NovaScreen (NVS) Ligand-Gated Ion Channel Assay for rat Glutamate, AMPA Site (AMPA) (AID 2283324)
# Outline: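 Screening at 25 uM in duplicate preceded concentration series reaching 50 uM for qualifying compounds. Radioligand displacement on rat forebrain membranes, 1 h, filter-based scintillation readout; reduced binding relative to DMSO.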
# [6] = biological target: rat Glutamate, NMDA Agonist Site (GluNMDA), Grin1 (gene 24408) (UniProt P35439); test: NVS_LGIC_rGluNMDA_Agonist: NovaScreen (NVS) Ligand-Gated Ion Channel Assay for rat Glutamate, NMDA Agonist Site (GluNMDA) (AID 2283327)
# Outline: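 Radioligand displacement at the agonist site on rat forebrain membrane preparations, read by filter scintillation after 1 h. Chemicals were first run at 25 uM in duplicate; those passing threshold were titrated to a 50 uM maximum.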
# [7] = biological target: human Peripheral-type Benzodiazepine Receptor (PBR), TSPO (gene 706) (UniProt P30536); test: NVS_MP_hPBR: NovaScreen (NVS) Membrane Protein Assay for human Peripheral-type Benzodiazepine Receptor (PBR) (AID 2283331);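 note: hits reduce radioligand binding relative to DMSO baseline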
# Outline: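 Cell-free binding to human colonic membrane preparations measured by filter-based scintillation counting after 1 h. Compounds first run at 25 uM in duplicate, then concentration series for actives; signal loss against DMSO baseline.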
# [8] = biological target: rat Peripheral-type Benzodiazepine Receptor (PBR), Tspo (gene 24230) (UniProt P16257); test: NVS_MP_rPBR: NovaScreen (NVS) Membrane Protein Assay for rat Peripheral-type Benzodiazepine Receptor (PBR) (AID 2283335)
# Outline: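 Competitive displacement of specific radioligand from rat kidney membrane PBR, read by filtration and scintillation after 1 h. Compounds first tested at 25 uM in duplicate, then in concentration series; signal loss relative to DMSO.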
# [9] = biological target: rat Neonicotinoid receptor (NNR), Chrna7 (gene 25302) (UniProt Q05941); test: NVS_LGIC_rNNR_BungSens: NovaScreen (NVS) Ligand-Gated Ion Channel Assay for rat Neonicotinoid receptor (NNR) (AID 2283315)
# Outline: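 Rat cortical membrane preparation incubated 2.5 h with tritiated or iodinated radioligand and test chemical. Bound radioactivity was filtered and counted by scintillation, and displacement was analysed against DMSO.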
# [10] = biological target: rat Opioid Receptor, Non-selective Binding, Oprm1 (gene 25601) (UniProt P33535); test: NVS_GPCR_rOpiate_NonSelective: NovaScreen (NVS) G Protein-Coupled Receptor Assay for rat Opioid Receptor, Non-selective Binding (AID 2283318)
# Outline: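 Filter-based radioligand displacement using rat forebrain membrane preparations, measured 1.5 h post-dosing. Single-concentration duplicate screen at 25 uM, follow-up in concentration series; activity taken as signal loss relative to DMSO.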
# [11] = NVS_IC_rCaDHPRCh_L: NovaScreen (NVS) Ion Channel Assay for rat Calcium Channel, Type L, Dihydropyridine Site (CaDHPRCh_L) (AID 2283320)
# Outline: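 Rat cortex membrane preparation; dihydropyridine-site radioligand displacement read 1 h post-dose by filtration and scintillation. Primary single-point screen 25 uM in duplicate, then concentration series to 50 uM maximum; DMSO as negative control.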
# [12] = biological target: Sodium channel protein type 1 subunit alpha (Rattus norvegicus) (UniProt P04774); test: NVS_IC_rNaCh_site2: NovaScreen (NVS) Ion Channel Assay for rat Sodium Channel, Site 2 (NaCh) (AID 2283322);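 note: hit means loss of radioligand binding signal relative to DMSO so AC50 marks displacement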
# Outline: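 Initial duplicate single-point testing at 25 uM, followed by concentration-response runs for actives. Binding of radioligand to rat forebrain membranes quantified after 1 h via filter-based radiodetection.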
# [13] = biological target: human Serotonin, 5-Hydroxytryptamine Receptor 3 (5HT3), HTR3A (gene 3359) (UniProt P46098); test: NVS_LGIC_h5HT3: NovaScreen (NVS) Ligand-Gated Ion Channel Assay for human Serotonin, 5-Hydroxytryptamine Receptor 3 (5HT3) (AID 2283325)
# Outline: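 Initially tested at 25 uM in duplicate, then up to 50 uM in concentration-response for actives, compounds competed with a radioligand for HEK293-derived human 5-HT3 receptor. Bound counts were measured by filtration and scintillation at 1 h; loss of signal versus DMSO.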
# [14] = biological target: human Androgen Receptor (AR), AR (gene 367) (UniProt P10275); test: NVS_NR_hAR: NovaScreen (NVS) Nuclear Receptor Binding Assay for human Androgen Receptor (AR) (AID 2283332)
# Outline: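 Radioligand competitive binding, scintillation read-out, in cell-free extract from LnCAP, measured 20 h after dosing. Screened first in duplicate at 25 uM, then concentration series for actives; activity fitted against DMSO.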
# [15] = biological target: rat Thyrotropin Releasing Hormone Receptor (TRH), Trhr (gene 25570) (UniProt Q01717); test: NVS_GPCR_rTRH: NovaScreen (NVS) G Protein-Coupled Receptor Assay for rat Thyrotropin Releasing Hormone Receptor (TRH) (AID 2283329);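 note: hit means lower bound tracer signal versus DMSO baseline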
# Outline: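 Rat forebrain membrane prep, radioligand displacement, filter scintillation readout at 4 h. Single conc 25 uM, duplicate; actives retested as concentration series. DMSO = negative control/baseline.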
# NCBI gene 24521 = test: NVS_IC_rKATPCh: NovaScreen (NVS) Ion Channel Assay for rat Potassium Channel, ATP-Sensitive (KATPCh) (AID 2283319)
# Outline: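 Primary duplicate screen at 25 uM, then singleton concentration series to 50 uM maximum, in a rat cortex membrane radioligand displacement assay. Binding measured by filtration and scintillation 2 h post-dose; DMSO baseline.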
# [16] = biological target: rat Gamma-Aminobutyric Acid Type A Receptor, Non-Selective (GABAR-NonSelective), Gabra1 (gene 29705) (UniProt P62813); test: NVS_LGIC_rGABAR_NonSelective: NovaScreen (NVS) Ligand-Gated Ion Channel Assay for rat Gamma-Aminobutyric Acid Type A Receptor, Non-Selective (GABAR-NonSelective) (AID 2283326)
# Outline: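 Compounds were first screened in duplicate at 25 uM, with actives run as singleton concentration series (max 50 uM). Binding of a radioligand to rat whole-brain GABA-A preparation was measured by filtration and scintillation counting after 1 h, DMSO baseline.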
# rat Opioid Receptor, Non-selective Sodium (Na+) Binding, Oprm1 (gene 25601), sequence (P33535 whole entry, looked up): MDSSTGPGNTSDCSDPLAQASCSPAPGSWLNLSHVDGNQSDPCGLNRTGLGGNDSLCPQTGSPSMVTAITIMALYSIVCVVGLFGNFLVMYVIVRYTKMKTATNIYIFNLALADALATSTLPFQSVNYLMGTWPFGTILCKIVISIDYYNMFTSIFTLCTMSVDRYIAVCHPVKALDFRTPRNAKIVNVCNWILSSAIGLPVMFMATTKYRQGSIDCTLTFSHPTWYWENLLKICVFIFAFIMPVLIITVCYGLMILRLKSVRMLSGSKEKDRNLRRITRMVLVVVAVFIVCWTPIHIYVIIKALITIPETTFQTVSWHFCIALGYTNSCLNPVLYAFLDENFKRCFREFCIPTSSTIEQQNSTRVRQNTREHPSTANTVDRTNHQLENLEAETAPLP
# human Androgen Receptor (AR), AR (gene 367), sequence (P10275 whole entry, looked up): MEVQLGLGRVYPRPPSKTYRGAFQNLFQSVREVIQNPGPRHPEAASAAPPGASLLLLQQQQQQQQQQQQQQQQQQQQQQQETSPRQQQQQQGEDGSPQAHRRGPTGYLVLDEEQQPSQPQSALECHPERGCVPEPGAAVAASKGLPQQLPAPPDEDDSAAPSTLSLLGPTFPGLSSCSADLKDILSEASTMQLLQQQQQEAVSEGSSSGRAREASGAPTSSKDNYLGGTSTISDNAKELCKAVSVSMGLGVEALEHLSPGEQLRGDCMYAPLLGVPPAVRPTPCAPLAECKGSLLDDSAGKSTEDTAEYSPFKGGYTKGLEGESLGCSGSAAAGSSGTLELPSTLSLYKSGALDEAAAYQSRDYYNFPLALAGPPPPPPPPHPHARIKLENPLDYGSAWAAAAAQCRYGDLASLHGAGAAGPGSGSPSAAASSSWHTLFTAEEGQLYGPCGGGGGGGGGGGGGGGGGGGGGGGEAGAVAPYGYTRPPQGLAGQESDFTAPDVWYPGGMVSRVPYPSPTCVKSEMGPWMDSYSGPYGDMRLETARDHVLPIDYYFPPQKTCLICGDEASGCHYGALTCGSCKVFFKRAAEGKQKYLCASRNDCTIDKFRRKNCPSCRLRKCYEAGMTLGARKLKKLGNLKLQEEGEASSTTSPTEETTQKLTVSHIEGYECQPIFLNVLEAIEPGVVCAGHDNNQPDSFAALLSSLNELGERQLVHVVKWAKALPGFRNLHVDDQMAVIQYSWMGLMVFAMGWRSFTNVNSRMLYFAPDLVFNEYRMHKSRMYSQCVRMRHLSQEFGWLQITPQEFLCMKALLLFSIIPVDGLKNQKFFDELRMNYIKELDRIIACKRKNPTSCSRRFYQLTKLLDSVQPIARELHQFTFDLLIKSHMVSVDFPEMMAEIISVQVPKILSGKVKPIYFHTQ
# rat Glutamate, AMPA Site (AMPA), Gria1 (gene 50592), sequence (P19490 whole entry, looked up): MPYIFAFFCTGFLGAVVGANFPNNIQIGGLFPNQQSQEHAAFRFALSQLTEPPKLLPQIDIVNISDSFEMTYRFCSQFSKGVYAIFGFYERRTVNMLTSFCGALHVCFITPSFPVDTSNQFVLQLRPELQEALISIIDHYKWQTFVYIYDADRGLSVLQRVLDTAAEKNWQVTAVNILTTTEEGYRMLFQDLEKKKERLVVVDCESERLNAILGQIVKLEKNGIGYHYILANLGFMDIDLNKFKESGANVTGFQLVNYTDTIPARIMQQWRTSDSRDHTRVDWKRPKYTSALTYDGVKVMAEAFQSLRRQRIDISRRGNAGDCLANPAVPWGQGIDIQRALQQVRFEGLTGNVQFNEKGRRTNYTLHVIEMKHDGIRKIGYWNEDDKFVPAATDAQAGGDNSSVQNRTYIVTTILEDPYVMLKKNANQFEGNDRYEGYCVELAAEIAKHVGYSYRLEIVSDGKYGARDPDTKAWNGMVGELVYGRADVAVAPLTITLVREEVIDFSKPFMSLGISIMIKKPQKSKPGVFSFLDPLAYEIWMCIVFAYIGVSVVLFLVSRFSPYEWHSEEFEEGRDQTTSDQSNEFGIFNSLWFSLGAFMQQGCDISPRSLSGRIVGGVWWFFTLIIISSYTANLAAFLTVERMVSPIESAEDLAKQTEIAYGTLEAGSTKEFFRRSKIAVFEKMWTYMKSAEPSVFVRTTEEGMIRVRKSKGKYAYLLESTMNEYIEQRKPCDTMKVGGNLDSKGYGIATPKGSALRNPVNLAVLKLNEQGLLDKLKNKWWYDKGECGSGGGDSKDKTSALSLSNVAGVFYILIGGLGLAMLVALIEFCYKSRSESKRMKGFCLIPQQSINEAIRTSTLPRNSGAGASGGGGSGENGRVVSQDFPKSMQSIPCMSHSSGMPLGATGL
# rat Thyrotropin Releasing Hormone Receptor (TRH), Trhr (gene 25570), sequence (Q01717 whole entry, looked up): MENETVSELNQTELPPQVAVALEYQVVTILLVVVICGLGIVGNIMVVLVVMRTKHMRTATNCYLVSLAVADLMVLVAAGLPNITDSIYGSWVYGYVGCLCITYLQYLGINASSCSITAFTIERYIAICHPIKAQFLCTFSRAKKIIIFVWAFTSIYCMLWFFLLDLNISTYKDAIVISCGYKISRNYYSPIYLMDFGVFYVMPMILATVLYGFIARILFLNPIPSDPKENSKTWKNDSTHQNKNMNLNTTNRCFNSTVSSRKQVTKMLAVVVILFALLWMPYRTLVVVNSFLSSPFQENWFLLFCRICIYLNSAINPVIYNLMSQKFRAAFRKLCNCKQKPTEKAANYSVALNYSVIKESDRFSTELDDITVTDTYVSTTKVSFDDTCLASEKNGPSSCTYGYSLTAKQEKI
# rat Somatostatin Receptor (SST), Sstr1 (gene 25033), sequence (P28646 whole entry, looked up): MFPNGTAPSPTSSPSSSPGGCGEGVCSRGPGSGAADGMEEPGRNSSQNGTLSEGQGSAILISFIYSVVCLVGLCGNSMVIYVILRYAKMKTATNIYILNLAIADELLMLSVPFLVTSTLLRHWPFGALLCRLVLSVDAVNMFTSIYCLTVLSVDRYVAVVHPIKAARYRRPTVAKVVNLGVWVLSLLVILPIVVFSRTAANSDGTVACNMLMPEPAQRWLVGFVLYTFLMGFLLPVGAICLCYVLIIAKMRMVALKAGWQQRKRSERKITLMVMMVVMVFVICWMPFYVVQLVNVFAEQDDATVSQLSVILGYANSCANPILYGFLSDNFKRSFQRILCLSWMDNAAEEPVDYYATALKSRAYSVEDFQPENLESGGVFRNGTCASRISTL
# human Peripheral-type Benzodiazepine Receptor (PBR), TSPO (gene 706), sequence (P30536 whole entry, looked up): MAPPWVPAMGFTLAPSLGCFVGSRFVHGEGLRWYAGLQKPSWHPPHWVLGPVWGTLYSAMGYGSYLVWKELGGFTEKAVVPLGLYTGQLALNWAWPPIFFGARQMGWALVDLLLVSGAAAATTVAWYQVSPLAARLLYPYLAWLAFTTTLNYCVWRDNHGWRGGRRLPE
# rat Peripheral-type Benzodiazepine Receptor (PBR), Tspo (gene 24230), sequence (P16257 whole entry, looked up): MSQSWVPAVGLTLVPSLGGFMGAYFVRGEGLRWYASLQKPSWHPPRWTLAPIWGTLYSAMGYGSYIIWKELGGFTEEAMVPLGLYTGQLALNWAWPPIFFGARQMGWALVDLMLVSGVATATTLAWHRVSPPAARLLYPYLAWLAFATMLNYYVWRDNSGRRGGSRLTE
# rat Neonicotinoid receptor (NNR), Chrna7 (gene 25302), sequence (Q05941 whole entry, looked up): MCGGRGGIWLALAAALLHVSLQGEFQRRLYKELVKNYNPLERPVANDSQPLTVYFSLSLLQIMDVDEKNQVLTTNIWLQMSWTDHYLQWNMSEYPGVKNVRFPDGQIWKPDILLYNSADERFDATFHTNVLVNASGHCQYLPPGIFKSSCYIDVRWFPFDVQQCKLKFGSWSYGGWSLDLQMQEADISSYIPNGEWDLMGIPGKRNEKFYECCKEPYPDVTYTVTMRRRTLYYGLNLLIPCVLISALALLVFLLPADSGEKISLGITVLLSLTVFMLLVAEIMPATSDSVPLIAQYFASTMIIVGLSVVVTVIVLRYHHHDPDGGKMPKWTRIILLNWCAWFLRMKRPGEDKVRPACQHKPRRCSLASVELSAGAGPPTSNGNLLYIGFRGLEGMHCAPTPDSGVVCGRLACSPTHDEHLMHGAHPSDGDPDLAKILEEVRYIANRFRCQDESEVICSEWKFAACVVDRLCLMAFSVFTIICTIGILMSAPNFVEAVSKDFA
# rat Opioid Receptor, Non-selective Binding, Oprm1 (gene 25601), sequence (P33535 whole entry, looked up): as the sequence (P33535 whole entry, looked up) above
# rat Neurokinin-3 Receptor (NK3), Tacr3 (gene 24808), sequence (P16177 whole entry, looked up): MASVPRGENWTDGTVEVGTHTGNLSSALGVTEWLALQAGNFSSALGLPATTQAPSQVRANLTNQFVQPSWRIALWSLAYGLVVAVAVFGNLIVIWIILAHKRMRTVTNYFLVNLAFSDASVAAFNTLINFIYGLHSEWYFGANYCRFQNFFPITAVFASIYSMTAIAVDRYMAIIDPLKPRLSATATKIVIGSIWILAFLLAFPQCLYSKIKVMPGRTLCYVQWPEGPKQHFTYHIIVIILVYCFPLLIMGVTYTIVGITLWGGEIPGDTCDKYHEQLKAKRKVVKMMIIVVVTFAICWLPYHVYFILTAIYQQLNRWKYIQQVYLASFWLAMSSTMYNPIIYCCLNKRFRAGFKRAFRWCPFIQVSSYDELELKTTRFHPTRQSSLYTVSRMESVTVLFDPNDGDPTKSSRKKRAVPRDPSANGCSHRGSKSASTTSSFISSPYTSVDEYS
compound,measurement,setting,value
S=C(S)NCCNC(=S)S.[Mn+2].[S-]C([S-])=NCCN=C([S-])[S-].[Zn+2],outcome,[1],inactive
same,outcome,[2],inactive
same,AC50,[3],1.49 µM (active)
same,outcome,[3],inactive
same,outcome,[4],inactive
same,AC50,[5],4.81 µM (active)
same,outcome,[5],inactive
same,outcome,[6],inactive
same,AC50,[7],9.51 µM (active) and 4.71 µM (active) and 3.45 µM (active)
same,outcome,[8],inactive
CC(C)(c1ccc(O)cc1)c1ccc(O)cc1,AC50,[2],25.4 µM (active) and 17 µM (active) and 20.5 µM (active)
same,outcome,[9],inactive
same,AC50,[10],25.4 µM (active) and 17.6 µM (active)
same,outcome,[11],inactive
same,AC50,[12],25.4 µM (active)
same,outcome,[12],inactive
same,outcome,[13],inactive
same,AC50,[6],19.7 µM (active) and 25.4 µM (active) and 15 µM (active)
same,outcome,[7],inactive
same,AC50,[14],9.86 µM (active) [middle of 4 runs]
same,outcome,[14],inactive
same,AC50,[8],6.73 µM (active) and 25 µM (active)
same,outcome,[8],inactive
COC(=O)c1ccccc1S(=O)(=O)NC(=O)Nc1nc(OC(F)F)cc(OC(F)F)n1,AC50,[3],36.3 µM (active)
same,outcome,[15],inactive
COC(=O)c1ccccc1C(=O)O,AC50,NCBI gene 24521,25 µM (active)
same,outcome,[7],inactive
c1ccc(Nc2ccccc2)cc1,outcome,NCBI gene 24521,inactive
same,outcome,[16],inactive
O=C(c1ccc(O)cc1O)c1ccc(O)cc1O,outcome,[9],inactive
same,outcome,[11],inactive
same,outcome,[15],inactive
same,AC50,[14],1.39 µM (active)
CC(C)(C)[C@@H](O)[C@@H](Cc1ccc(Cl)cc1)n1cncn1,outcome,[3],inactive
same,outcome,[6],inactive
CCCN(CCC)C(=O)SCC,outcome,[7],inactive
same,outcome,[14],inactive
same,AC50,[8],25 µM (active)
same,outcome,[8],inactive
N#CSCSc1nc2ccccc2s1,AC50,[4],2.34 µM (active)
same,AC50,[8],11.1 µM (active) and 9.24 µM (active)
CC(=O)[C@H]1CC[C@H]2[C@@H]3CCC4=CC(=O)CC[C@]4(C)[C@H]3CC[C@]12C,AC50,[7],1.75 µM (active) and 1.51 µM (active) and 4.64 µM (active)
C#CCOC(=O)[C@@H](C)Oc1ccc(Oc2ncc(Cl)cc2F)cc1,outcome,[8],inactive
CC(=O)S[C@@H]1CC2=CC(=O)CC[C@]2(C)[C@H]2CC[C@@]3(C)[C@@H](CC[C@@]34CCC(=O)O4)[C@H]12,AC50,[2],17.8 µM (active)
same,AC50,[9],17.1 µM (active)
same,AC50,[12],8.6 µM (active)
same,outcome,[6],inactive
same,outcome,[15],inactive
same,outcome,[7],inactive
